Assay results from PubChem BioAssay AID2315 (National Center for Advancing Translational Sciences (NCATS), 2010).
About 27,000 (9.3%) of roughly 290,000 compounds were called active. This is one part of a sample in which actives are shown more often than they occur. Values without a mark were called inactive. No stated cut-off is given here; in the data, active means inhibition mostly above about 28% (no sharp cut-off); inactive means mostly below about 43%.

Assay: A qHTS for Small Molecule Inhibitors of Shiga Toxin; further: 0% is about no effect
Conditions: Vero cells, Shiga toxin protein synthesis inhibition reporter; at 38.7 µM, stronger effect = higher value

Question: For `COc1ccc(OC)c(/C(C)=N\NC(=O)c2cc3cc(Cl)ccc3n2C)c1`, which inhibition is on record?
Answer: -10.1%

Question: For `COc1ccccc1N1CC(C(=O)Nc2nnc(SCC(=O)NC(C)C)s2)CC1=O` (stereo not drawn), which inhibition is on record?
Answer: 4.29%

Question: With `COc1ccc(C(=O)n2nc(C)c(Br)c2C)cc1OC` as the molecule, how does the inhibition read?
Answer: 1.86%

Question: With `O=c1c2cc([N+](=O)[O-])ccc2nc2n1CCC2` as the molecule, how does the inhibition read?
Answer: -7.31%

Question: Which inhibition does the source give for `Cc1cc(C)cc(NC(=O)N2CCCCCCC2)c1` here?
Answer: -6.48%

Question: For `CCN(CC)S(=O)(=O)c1ccc(N2CC(C(=O)NCc3cccnc3)CC2=O)cc1` (stereo not drawn), which inhibition is on record?
Answer: -5.91%

Question: For `COC(=O)C1=C(C)N(c2ccc(Br)cc2)C(=O)/C1=C\c1ccco1`, which inhibition is on record?
Answer: 14.6%

Question: Which inhibition does the source give for `O=C1CSc2ccc(S(=O)(=O)NCc3ccccc3)cc2N1` here?
Answer: -7.81%

Question: Which inhibition does the source give for `Nc1nc(-c2sc3nc4c(cc3c2N)CCCC4)nc(N2CCOCC2)n1` here?
Answer: 58.2% (active)

Question: Which inhibition does the source give for `COc1ccc(Nc2ncc(F)c(N3CCOCC3)n2)cc1` here?
Answer: 68.5% (active)

Question: Which inhibition does the source give for `COc1ccc(/C=N/OCC(=O)N(Cc2ccccc2)c2ccccc2C(=O)O)cc1` here?
Answer: -13.4%

Question: With `O=S(=O)(c1ccc(Br)cc1)N1CCC(c2nc3ccccc3[nH]2)CC1` as the molecule, how does the inhibition read?
Answer: 20.1%

Question: For `CCCCCc1c(C)nc(N2CCN(Cc3ccc4c(c3)OCO4)CC2)[nH]c1=O`, which inhibition is on record?
Answer: 7.82%

Question: Which inhibition does the source give for `Cc1ccc(S(=O)(=O)Oc2ccc(/C=N/NC(=O)c3ccncc3)cc2)cc1` here?
Answer: 9.5%

Question: For `Nc1c(NCCc2ccccc2)c2ccccc2oc1=O`, which inhibition is on record?
Answer: 60.3% (active)

Question: For `CCOC(=O)c1sc(NC(=O)c2sc(C)nc2C)nc1C`, which inhibition is on record?
Answer: 30.3%

Question: With `O=C(Nc1ccc(-n2cccn2)cc1)C1CCN(Cc2ccsc2)CC1` as the molecule, how does the inhibition read?
Answer: -3%

Question: For `CSCc1ccc(C(=O)Nc2cc(C)cc(C)c2)cc1`, which inhibition is on record?
Answer: 39% (active)

Question: For `Cc1ccccc1CC1(CO)CCCN(C(=O)c2cc(-c3ccccc3)no2)C1` (stereo not drawn), which inhibition is on record?
Answer: 51%

Question: Which inhibition does the source give for `Cc1ccsc1/C=C1\SC(N2CCOCC2)=NC1=O` here?
Answer: 111% (active)

Question: Which inhibition does the source give for `CCSc1nnc(NC(=O)c2ccc(C)cc2)s1` here?
Answer: 71.3% (active)

Question: Which inhibition does the source give for `CC(=O)OCc1cc2cc(C)ccc2[nH]c1=O` here?
Answer: -8.28%

Question: With `COc1cc(Cl)ccc1OCc1cc(C(=O)N2CC[C@@H]3CCCC[C@H]3C2)no1` as the molecule, how does the inhibition read?
Answer: 120% (active)

Question: Which inhibition does the source give for `CN(C)CCCN(C(=O)c1ccc(S(=O)(=O)N2CCCCCC2)cc1)c1nc2ccc(Br)cc2s1` here?
Answer: 0.697%

Question: Which inhibition does the source give for `COc1ccc(NS(=O)(=O)c2ccc(N3CCN(CCO)CC3)c([N+](=O)[O-])c2)cc1` here?
Answer: -10.2%

Question: Which inhibition does the source give for `CCCCC(=O)Nc1c2c(nn1-c1ccc([N+](=O)[O-])cc1)CS(=O)(=O)C2` here?
Answer: 19.5%

Question: With `COc1cccc(OC)c1C(=O)NC(=S)Nc1ccc(N2CCOCC2)c(Cl)c1` as the molecule, how does the inhibition read?
Answer: 44.5%

Question: Which inhibition does the source give for `O=C(NCc1ccccc1)c1onc(CSc2nc3ccccc3[nH]2)c1C(=O)NCc1ccccc1` here?
Answer: -3.72%

Question: Which inhibition does the source give for `COc1ccc(NC(=O)c2sccc2SCC#N)cc1` here?
Answer: 52.8% (active)

Question: For `CCc1nn(CC(=O)N2CCN(CC)CC2)c(=O)c2cccn12`, which inhibition is on record?
Answer: -0.821%

Question: For `Oc1ccc(-c2nncn2-c2ccccc2)cc1`, which inhibition is on record?
Answer: -7.57%

Question: With `Cc1ccc(O)c(/C=N/NC(=O)COc2ccc3c(C)cc(=O)oc3c2)c1` as the molecule, how does the inhibition read?
Answer: 4.79%

Question: Which inhibition does the source give for `CC(=O)c1cc(C#N)c(N2CC(C)OC(C)C2)nc1C` (stereo not drawn) here?
Answer: -8.18%

Question: Which inhibition does the source give for `CN(c1ccccc1)S(=O)(=O)c1ccc(Cl)c(C(=O)NCCc2c[nH]c3ccccc23)c1` here?
Answer: 1.16%

Question: Which inhibition does the source give for `CCOC(=O)CSc1nnc(CNc2nc(-c3ccccc3)cs2)n1C` here?
Answer: 9.53%

Question: For `CC(=O)c1cccc(NC(=O)COc2ccc(S(=O)(=O)N3CCOCC3)cc2)c1`, which inhibition is on record?
Answer: -10.1%

Question: Which inhibition does the source give for `CCN(CC)CCn1c(/N=C/c2cc(Br)ccc2O)nc2ccccc21` here?
Answer: 26.3%

Question: For `Cc1ccc(S(=O)(=O)N/N=C(\c2ccccc2)C2CC2)cc1`, which inhibition is on record?
Answer: -3.31%

Question: With `Cc1ccc(OCC(=O)Nc2ccc(NC(=O)c3cccs3)cc2)c(C)c1` as the molecule, how does the inhibition read?
Answer: 25.9%

Question: Which inhibition does the source give for `CC(C)C(=O)N1CC(=O)Nc2ccc(F)cc2C1c1ccc(F)cc1` (stereo not drawn) here?
Answer: -3.75%

Question: Which inhibition does the source give for `O=C(CN1CCN(S(=O)(=O)c2ccc(F)cc2)CC1)NC1CC1` here?
Answer: -30.6%

Question: For `Cc1nc2ccc(NC(=O)N3CCC(c4ccccc4)C3)cc2nc1C` (stereo not drawn), which inhibition is on record?
Answer: 2.35%

Question: With `Cc1ccn2c(c1)nc(=O)c1cc(S(=O)(=O)N3CCC(C)CC3)ccc12` as the molecule, how does the inhibition read?
Answer: 14.3%

Question: With `C/C(=N\NC(N)=S)c1ccncc1` as the molecule, how does the inhibition read?
Answer: -3.77%

Question: Which inhibition does the source give for `CC(C)c1ccc(NC(=O)NC2CCCCC2)cc1` here?
Answer: 107% (active)

Question: With `COc1ccc(OC)c(CNC(=O)CCc2nc(-c3cccs3)no2)c1` as the molecule, how does the inhibition read?
Answer: 4.93%

Question: With `CC(=O)Nc1cccc(NC(=O)c2ccc3c(c2)CCN3S(C)(=O)=O)c1` as the molecule, how does the inhibition read?
Answer: 6.84%

Question: Which inhibition does the source give for `CC(C)C(=O)Nc1nnc(SCC(=O)N2C(C)CCCC2C)s1` (stereo not drawn) here?
Answer: -4.35%

Question: For `CN(CC(=O)NCc1ccncc1)S(=O)(=O)c1ccc(Br)cc1`, which inhibition is on record?
Answer: 9.73%

Question: Which inhibition does the source give for `CCC(C)[C@H]1COCCS(=O)(=O)N1Cc1ccc(C)cc1` (stereo partly drawn) here?
Answer: -2.97%

Question: For `CC(C)CCn1c(=O)c2c(nc3n2CCCN3Cc2ccccc2)n(C)c1=O`, which inhibition is on record?
Answer: -11.9%

Question: For `CC(=O)c1cc(C#N)c(SCC(=O)C(C)(C)C)nc1C`, which inhibition is on record?
Answer: 89.1% (active)

Question: With `O=C(COc1ccc2ccc(=O)oc2c1)NCC(O)c1ccccc1` (stereo not drawn) as the molecule, how does the inhibition read?
Answer: -18.4%

Question: For `O=C(CSc1ncccn1)NCCc1ccccc1`, which inhibition is on record?
Answer: 1.16%

Question: Which inhibition does the source give for `CCOc1ccc(C(=O)Nc2ccc(CN3CCOCC3)cc2)cc1Cl` here?
Answer: 9.47%

Question: For `O=C(CSc1nc(Nc2ccccc2)nc(N2CCOCC2)n1)Nc1cc(Cl)ccc1O`, which inhibition is on record?
Answer: -4.02%

Question: For `O=C(CNC(=O)[C@@H]1Cc2ccccc2CN1)NC1CCCCC1`, which inhibition is on record?
Answer: -13.1%

Question: Which inhibition does the source give for `CC(C)NC(=S)NN=C1CCCCCCCCCCC1` here?
Answer: 4.86%
